# Several values for one entry are separate records, joined by “and”; a condition that tells them apart may be missing. Equal values may be shown once. Values without a mark were called inactive. The rule behind the calls is not given here.
# Assay: hESC survival regulators, cell-based (AID 493140);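 note: cells exposed to compounds for four days before counting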
# Details: human embryonic stem cell survival screen; hits give high values
row,Compound,survival
1,CCCCCCCCCCCCC/C=C/[C@@H](O)[C@H](CO)NCCCCCCCC,61.3
2,CC(C)=CCC/C(C)=C/CC/C(C)=C/CSCC(=O)O,89.7
3,CC/C=C\C/C=C\C/C=C\C/C=C\C/C=C\C/C=C\CCC(=O)O,81.3
4,CC/C=C\C/C=C\C/C=C\CCCCCCCC(=O)O,92.8
5,NC(N)=NCc1cccc(I)c1,4
6,CCCCCCCCCCCCC/C=C/[C@@H](O)[C@@H](N)CO,98.4 and 83.2
7,CC/C=C\C/C=C\C/C=C\CCCCCCCCCC(=O)O,95.1
8,O=C(O)CCC/C=C\CC1C2CCC(O2)C1CNNC(=O)Nc1ccccc1 (stereo unspecified),88.6
9,O=C(O)CNC(=O)C(CS)Cc1ccccc1 (stereo unspecified),4.92
10,CCCCC/C=C\C/C=C\C/C=C\C/C=C\CCCC(=O)OC(CO)CO,72.6
11,CCCCC/C=C/C=C1/C(=O)C=C[C@@H]1C/C=C\CCCC(=O)O,82.2
12,CCCCCCCCCCCCC/C=C/[C@@H](O)[C@H](CO)N(C)C,80.2
13,CCCCC[C@H](O)/C=C/C1=C(CCCCCCC(=O)O)C(=O)CC1,68.1
14,C#CCCCCCCCCCCCCCCCC(=O)O,96.8
15,CCCCC[C@H](O)/C=C/C1=C(C/C=C\CCCC(=O)O)C(=O)CC1,130
16,COc1ccc(C(=O)NCc2cccnc2)cc1C(=O)NCc1cccnc1,25.1

row,Compound,survival
1,COc1ccc(-c2ccc(N)[n+](CCCC(=O)O)n2)cc1,6.75
2,CCCCCCCC/C=C\CCCCCCCC(=O)OC[C@H](CO)OC(C)=O,98.6
3,CCCCC/C=C\C/C=C\CCCCCCCC(=O)O,55.7
4,CCCCCCCCCCCCC/C=C/[C@@H](O)[C@H](CO)NC(=O)CCCCCCC,77.3
5,CCCCC[C@H](O)/C=C/[C@H]1C=CC(=O)[C@@H]1CCCCCCC(=O)O,103
6,CCCCCC#CCC#CCC#CCC#CCCCC(=O)O,87.3
7,CCCCCCCC/C=C\C/C=C\C/C=C\CCCC(=O)O,69.8
8,CC(=O)N[C@@H](CSC/C=C(\C)CC/C=C(\C)CCC=C(C)C)C(=O)O,97.2
9,CC/C=C\C/C=C\C/C=C\C/C=C\C/C=C\CCCCCC(=O)O,78
10,CC(=O)N[C@@H](CSC/C=C(\C)CC/C=C(\C)CC/C=C(\C)CCC=C(C)C)C(=O)O,106
11,CCCCCCCCC#CCC#CCC#CCCCC(=O)O,97.9
12,CCCCC[C@H](O)/C=C/[C@H]1C(=O)C[C@H](O)[C@@H]1C/C=C\CCCC(=O)O,96.1
13,CCCCC[C@H](O)/C=C/[C@H]1C=CC(=O)[C@@H]1C/C=C\CCCC(=O)O,122
14,CCCCC/C=C\C/C=C\C/C=C\C/C=C\CCCCCC(=O)O,79.5
15,CCCCC[C@H](O)/C=C/[C@H]1C(=O)C=C[C@@H]1C/C=C\CCCC(=O)O,86.8

# Source: PubChem BioAssay
